Screens (PubChem)
Sampled rows, rich in hits. Any-hit rate of the full collection: about 4.5%.
FXN GAA850 act = increases GAA850 frataxin promoter reporter activity | HEK293 lucGAA850 FXN promoter luciferase reporter, 24 h; percent of 10 µM SAHA response | activation, % at 6 µM | actives 0.56% (n = 360,000);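 active = activation above the average of all compounds screened plus 3 SD, cutoff fixed separately per campaign, cut at about 7.5% in these data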;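 also: 0% = DMSO wells and 100% = 10 µM SAHA wells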
hcDAF12 agonist = activates DAF-12 receptor from parasite H. contortus | activation, % at 6.8 µM | HEK293 hcDAF-12 lit1-tk-luc reporter, luminescence; 0% DMSO, 100% Δ7-dafachronic acid | AID 652067 | actives 1.4% (n = 370,000);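 active = activation above the mean of all tested compounds plus 3 SD, cut at about 5.5% in these data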;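 also: 100% = response to 3 µM Δ7-dafachronic acid high control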
DAX1 inh-1 = DAX1 (NR0B1) inhibition, primary screen. AID 652010. actives 1.1% (n = 370,000). inhibition, % at 6.8 µM. HEK293T StAR-luciferase reporter, SF-1/DAX-1 repression relief;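 active = inhibition above the mean over all tested compounds plus 3 SD, cut at about 3.6% in these data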;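 also: 0% = DAX-1 cells with DMSO and 100% = cells lacking DAX-1 with DMSO; higher inhibition means more luminescence from relief of DAX-1 repression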
hgDAF12 agonist = activates the H. glycines DAF-12 receptor ligand-binding domain | actives 1.8% (n = 370,000) | HEK293 GAL4-hgDAF12 UAS-luciferase reporter, agonist luminescence; normalized to butyrate control | activation, % at 6.8 µM;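 active = activation above a cutoff set at the mean of all screened compounds plus 3 SD, cut at about 10% in these data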;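 also: 0% = DMSO wells and 100% = sodium butyrate wells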
DAX1 inh-2 = NR0B1 (DAX1) inhibition. actives 0.99% (n = 340,000). HEK293 Gal4-DAX1 luciferase reporter, luminescence. inhibition, % at 6.75 µM. P51843;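 active = inhibition above the mean over all tested compounds plus 3 SD, cut at about 4.2% in these data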;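 also: 0% = DAX1-transfected cells with DMSO and 100% = empty-vector control cells with DMSO; inhibition shows as a rise in luminescence from relieved DAX1 repression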
Target sequence (P51843 207-470 limits assumed): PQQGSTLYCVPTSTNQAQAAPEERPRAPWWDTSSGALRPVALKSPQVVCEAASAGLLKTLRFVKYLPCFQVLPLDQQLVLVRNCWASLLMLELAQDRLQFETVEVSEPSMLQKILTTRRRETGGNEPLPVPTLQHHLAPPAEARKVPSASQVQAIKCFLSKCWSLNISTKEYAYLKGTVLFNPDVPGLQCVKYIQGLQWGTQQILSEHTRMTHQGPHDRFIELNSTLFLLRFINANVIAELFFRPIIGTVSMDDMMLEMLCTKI
ssDAF-12 act = S. stercoralis DAF-12 activation, primary screen; actives 1% (n = 370,000); AID 652126; activation, % at 6.8 µM; HEK293 ssDAF-12/GRIP1 lit1-tk-luc reporter, luminescence; % of 3 µM dafachronic acid response;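 active = activation above the mean over all tested compounds plus 3 SD, cut at about 0.9% in these data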;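 also: 0% = DMSO-only wells and 100% = 3 µM delta7-dafachronic acid wells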
Active calls of the source: *; . = not tested or not shown.

SMILES	FXN GAA850 act	hcDAF12 agonist	DAX1 inh-1	hgDAF12 agonist	DAX1 inh-2	ssDAF-12 act
O=C(Cn1c(=O)oc2ccccc21)Nc1nnc(N2CCCCCC2)s1	-0.1	-0.5	0.5	-0.6	0.2	-1.1
CC(C)(C)NC(=O)C(c1ccccc1F)n1c(=O)c(-c2ccco2)nc2ccccc21 (stereo unspecified)	.	0.9	4.3*	1.5	.	-1.2
C[C@H](CO)N1C[C@H](C)[C@@H](CN(C)C(=O)Nc2ccccc2)Oc2ccc(NC(=O)Cn3cnnn3)cc2C1=O	0.4	3.5	1.4	1.6	1.1	-0.6
ClC1(Cl)CC1CSc1nc2ccccc2[nH]1 (stereo unspecified)	7.3	-0.9	2.6	12.3*	0.0	-0.9
O=C1CC2(CCN(C(=O)c3cccc([N+](=O)[O-])c3)CC2)Oc2ccccc21	0.5	-0.6	0.4	-2.1	-0.1	-1.2
CC(C)C[C@@H]1COc2cc(Br)ccc2S(=O)(=O)N1Cc1cn(CC2CCCCC2)nn1	.	-0.9	-0.6	-1.3	.	-1.3
O=[N+]([O-])c1ccccc1S(=O)(=O)Oc1ccc(/C=N/n2cnnc2)cc1	1.5	3.0	-0.8	7.7	1.8	1.2*
CCOC(=O)C1(CCOc2ccccc2)CCN(Cc2ccc3c(c2)OCCO3)CC1	0.0	-2.7	-0.7	-3.2	-1.5	-2.1
CCOc1ccc(C2CC(c3ccc(CC)cc3)Nc3nc(N)nn32)cc1 (stereo unspecified)	1.2	-1.6	0.5	-0.3	4.3*	-0.6
N#C/C(=C\c1ccc(N2CCOCC2)o1)C(=O)Nc1ccc(O)cc1	5.8	0.0	-0.1	2.3	.	-1.0
O=C(NC(=S)Nc1cccc(O)c1)c1ccco1	3.7	0.5	1.0	9.5	3.7	1.7*
CN(C)c1ccc(CNC(=O)C2Cc3c(-c4cccc(C(N)=O)c4)ccnc3O2)cc1 (stereo unspecified)	-0.1	-0.9	0.3	0.1	.	-1.1
CCCCCCCN1C2=NCCCN2c2ccccc21	-2.5	-0.1	-0.6	-0.7	-0.8	-1.4
COC(=O)c1ccc2nc(C3CCCCC3)c(Cc3ccc(C)cc3)n2c1	.	3.1	0.9	4.7	.	1.0*
COc1cc(/C=C(/C(=O)c2cccs2)c2nc3ccccc3[nH]2)ccc1O	-6.7	1.7	-2.6	10.8*	-1.8	-0.8
Cn1c(CNC(=O)c2ccc(F)cc2)cc2ccccc21	2.1	0.5	-0.6	1.1	4.3*	1.0*
Cn1c(/C(C#N)=C(\O)c2cccc(F)c2)nc2ccccc21	2.9	4.3	0.4	2.5	1.3	1.4*
CCN(CC)C(=O)CC[C@H]1CC[C@]2(CCCN(Cc3ccc(N(C)C)cc3)C2)O1	.	-1.3	0.2	-0.3	.	-0.8
CCN(CC)C(=O)CC[C@@H]1CC[C@]2(CCCN(Cc3ccccc3)C2)O1	.	-0.2	0.1	0.3	.	-0.6
Cc1sc(NC(=O)c2ccccc2F)c(CN2CCCCC2)c1C	3.0	6.2*	0.7	8.5	-0.9	-0.7
C=CCNC(=O)CCc1nnc(C2(c3ccc(Cl)cc3)CCC2)o1	5.5	2.6	1.2	12.2*	1.1	-0.5
CCc1cccc2sc(N(CCCN3CCOCC3)C(=O)CS(=O)(=O)c3ccccc3)nc12	1.6	-1.9	0.3	4.6	0.3	-0.6
O=C(Nc1cc(C(F)(F)F)ccc1N1CCOCC1)c1cn2ccccc2n1	-0.3	0.5	-0.4	-1.4	6.6*	-1.0
O=C1CC(c2ccc(S(=O)(=O)NCCOc3ccccc3)cc2)CN1 (stereo unspecified)	2.1	-2.6	0.2	-1.0	0.4	-1.4
COC(=O)/C(=C\Nc1ccccc1N)c1ncc(C(F)(F)F)cc1Cl	2.4	5.7*	4.3*	11.7*	1.3	0.7
SMILES	FXN GAA850 act	hcDAF12 agonist	DAX1 inh-1	hgDAF12 agonist	DAX1 inh-2	ssDAF-12 act
Cc1cc(NC(=O)Nc2ccc(Cl)c(Cl)c2)n(-c2ccccc2)n1	0.2	-0.1	0.3	0.8	4.8*	-1.8
OCC1(CCOc2ccccc2)CCN(Cc2ccc3c(c2)OCCO3)CC1	0.1	1.2	0.7	-1.9	4.8*	-1.9
Cc1ccc(-c2nc3c(Cl)cc(Cl)cc3c(=O)n2O)cc1	3.8	6.0*	-0.1	0.3	0.7	0.3
O=C(Cc1ccccc1)Nc1ccc(SC(F)F)cc1	4.9	2.4	1.3	6.3	4.3*	-0.5
O=C(NCC(c1ccccc1)c1ccccc1)[C@H](Cc1c[nH]c2ccccc12)NC1(C(=O)NC2CCCCC2)CCC1	.	0.5	.	-0.6	.	-1.3
CNC(=O)CSc1nc2sccc2c(=O)n1-c1ccccc1	2.2	0.3	-0.4	-0.8	4.6*	-0.5
CC1=CCC(C(=O)O)C(C(=O)Nc2nc3ccc(S(C)(=O)=O)cc3s2)C1 (stereo unspecified)	-1.1	-0.9	-0.8	0.7	4.2	-1.8
CCOC(=O)c1c(C)[nH]c(C(=O)OCc2ccccc2F)c1C	7.3	6.3*	2.6	13.2*	5.5*	0.5
O=C(NC1CCCCC1)c1ccc2c(c1)S(=O)(=O)c1ccccc1C2=O	2.8	-1.4	0.1	1.6	5.0*	-1.4
Cc1cnc(C(=O)OCC(=O)Nc2ccc(Cl)cn2)cn1	0.4	-0.1	1.6	1.7	1.8	-1.1
CN(CC(=O)Nc1ccccc1Br)CC(=O)Nc1ccccc1C(F)(F)F	0.7	-1.2	-0.3	-1.5	-0.7	-0.9
Oc1ccc(-c2nc3ccccc3s2)c(O)c1	3.9	1.2	2.6	7.8	0.7	0.2
C=CC[C@H](CC(=O)N(CCO)Cc1ccccc1)C(=O)N[C@H](COC(=O)[C@@H](CC=C)Cc1ccc(F)cc1)C(C)(C)C	-5.2	-2.4	-0.3	-2.7	0.6	-0.9
COc1ccc(NC(=O)NCCN2C(=O)C3C4C=CC(C4)C3C2=O)cc1 (stereo unspecified)	3.2	0.4	1.8	8.9	6.0*	-0.3
O=C(/C(=C\c1ccccc1)c1nc2ccccc2[nH]1)c1ccc(Cl)cc1	-4.7	0.9	0.9	11.2*	0.1	-0.3
CCOc1ccccc1NC(=O)CSc1n[nH]c(N)n1	-0.3	-2.3	0.1	0.8	-0.4	-0.7
Cc1ccc(Oc2ccc(NC(=O)CCC(=O)OCC(=O)c3cccs3)cc2)cc1C	1.2	0.7	-0.8	4.6	4.5*	-1.8
CCC(C)(C)n1nnnc1C(c1cc2cc(C)ccc2[nH]c1=O)N1CCCC1 (stereo unspecified)	10.0*	-1.4	-0.2	0.6	0.4	-1.1
Cc1ccc(Cl)cc1-c1cc(C(=O)Nc2ccc(F)cc2)[nH]n1	3.0	-1.4	4.1*	1.6	.	-1.2
CCN(C(=O)[C@@H](C)[C@@H](O)c1ccc(C(C)=O)cc1)c1ccccc1	.	-1.0	-1.3	-1.7	.	0.0
COc1cccc(C(=O)Nc2nnc(S(=O)(=O)N3CCCC3)s2)c1	-0.1	0.7	-0.3	1.8	0.3	-0.5
N#C/C(=C/c1ccc(N2CCOCC2)o1)c1ccc(Br)cc1	16.3*	0.5	-0.3	2.3	-0.8	-1.4
CC(C)Oc1ccc2c(=O)c(-c3ccccc3)coc2c1	2.4	2.7	8.3*	13.9*	1.3	-0.1
C/C=C/C=C/C(=O)N1C[C@H](C)N(C)C[C@H]1C	.	-1.2	-0.4	2.3	.	-0.3
CC(=O)c1ccc(NC(=O)Nc2cccc(Cl)c2)cc1	1.6	2.7	3.1	12.9*	2.0	0.8
